In PubChem BioAssay AID2734 (National Center for Advancing Translational Sciences (NCATS), 2010) one finds outcome data, which are given here for two compounds.

The experiment in a line: High Content Assay for Compounds that inhibit the Assembly of the Perinucleolar Compartment: DNA Intercalation/PicoGreen Displacement Assay. To be noted: fluorescence (intercalation counter-screen); series mostly up to 57.1 µM. The text has this:
High Content Assay for Compounds that inhibit the Assembly of the Perinucleolar Compartment
NIH Chemical Genomics Center [NCGC]
NIH Molecular Libraries Probe Centers Network [MLPCN]
Assay Submitter (PI): Sui Huang, Northwestern University, Feinberg School of Medicine, Cell and Molecular Biology, Chicago, Illinois.
The perinucleolar compartment (PNC) is a non-membrane-bound nuclear subdomain that is associated with but structurally distinct from the nucleolus. The PNC is a heritable trait, in which the number of PNCs per cell in daughter cells often mimics that of their mother cells. The PNC is heterogeneous in shape, is stable through interphase, disassembles during mitosis, and reassembles in early G1. […]
Therefore, we conducted a DNA intercalation/displacement assay on the lead candidates in order to exclude compounds with this mechanism of action. […] Compounds which displace the dye will decrease fluorescence intensity and were considered DNA intercalators/displacers. In order to rule out potential fluorescence artifacts, a measurement of compound plus DNA only was also calculated. […]
4. A baseline signal was measured using an Envision PMT based plate reader using a 488 nm excitation filter and a 520 nm emission filter. […]
6. Plates were incubated at 37 C for 10 minutes prior to being read on the envision plate reader. […]

Each structure is given as a SMILES string. Results filed as inconclusive are left out. Activity calls are given as the source filed them. The call rests on the fitted dose curve; in most records, active means well fitted inhibition curve with a large enough effect; inconclusive means small, poorly fitted or top-dose-only effect, or effect the other way; inactive means no such curve, though single readings can be large or run the other way.

As for `Cc1c2ccncc2c(C)c2c1[nH]c1ccccc12`, the call was inactive.
Then `CCC(=NCc1cc(OC)cc(OC)c1)c1c(O)n(C)c(=O)n(C)c1=O`, with “inactive”.
